In PubChem BioAssay AID1508600 (Functional Genomics Laboratory (NCATS/FGL), 2020):
The whole screen tested about 53,000 sequences, of which about 3,700 (7%) were called active. Shown is part of a subset that was picked to be rich in actives. A number with no mark means an inactive call.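 How the source made its calls: active means gene knockdowns whose robust z-score for IL-1 alpha signal is at least 2 or at most -2, so actives lie on both sides; inactive means the rest.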

experiment: Components of the Cytosolic LPS Sensing Pathway: Gene Identification via Genome-wide siRNA Screen; conditions: RAW264.7 macrophages, IL-1a HTRF, actives lie on both sides, screened at 100 nM (by protocol), cells primed 5 h with Pam3CSK4 first;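 further: robust z of the log signal after scaling to non-targeting control siRNA wells of the plate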
Summary of the method: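 Supernatant IL-1a by HTRF from RAW264.7 cells primed with Pam3CSK4 (5 hours) and transfected with LipidA (24 hour) after 48h siRNA knockdown at 100 nM; cell viability checked with CellTiter-Glo.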

With UCUUACACUUCGUGUUCCATT against Gpr6 as the sequence, how does the z-score read?
Its z-score is 3.12 (active).

For GCGAAAACUUCGGAUCUAUTT against Smarcd2, which z-score is on record?
The z-score was 1.29.

Which z-score does the source give for GGAAGAGGACACAUUAGGCTT against Gtsf1l here?
The z-score was 0.11.

Which z-score does the source give for GGAUGUACAUUCUACCUAUTT against Bap1 here?
The z-score was -0.239.

With GGCGAAGGAGAAGAAUUAATT against Rhox5 as the sequence, how does the z-score read?
The z-score was 0.352.

With GGAUCAAUCCACAGACGACTT against Dbr1 as the sequence, how does the z-score read?
The z-score was 1.56.

Which z-score does the source give for GCGAGUUUAAUGUUUAUGCTT against Pdgfra here?
The z-score was -1.29.

With “CCUGGCAUAAGUGGUUUUATT against Zfp82” as the sequence, how does the z-score read?
The z-score was 1.13.

For GGCUUUUUGUCUAACAAGUTT against Trappc13, which z-score is on record?
Its z-score is 0.23.

Which z-score does the source give for CCAGUAAACCGAGACCAUUTT against Nsfl1c here?
Its z-score is 2.02 (active).

Which z-score does the source give for GGCCAUGGAAAAAUCUCAGTT against Dtna here?
Its z-score is 0.557.

For GGAUGUGUCUCACUUCUUGTT against Th, which z-score is on record?
Its z-score is -1.5.

Which z-score does the source give for GGUAUCUACACCAAACUUATT against Klk1b5 here?
Its z-score is 0.685.

Which z-score does the source give for GGAGAGAGAUUUUCAAUAUTT against Gtdc1 here?
Its z-score is -0.41.

Which z-score does the source give for GCGAAGAGUCAAAUCCAUCTT against Dock8 here?
The z-score was -1.93.

Which z-score does the source give for GGAGAAAUUCGACUGAAAATT against Pcdhb13 here?
Its z-score is 3.47 (active).

For “GCUCCAAAAGUCAAGACCGTT against Safb2”, which z-score is on record?
Its z-score is -0.482.

For CCAAUUCAAUUAGACUAGATT against 9430015G10Rik, which z-score is on record?
The z-score was 0.89.

Which z-score does the source give for GCUUUACCUGCAUAUUCCATT against Nradd here?
The z-score was -2.04 (active).

For GGGAAUGCACUACAACUACTT against Chpf, which z-score is on record?
The z-score was 1.16.

With GCACAUGUGUUUAUACAUUTT against Sfxn3 as the sequence, how does the z-score read?
Its z-score is -0.556.

For GGAGAAGAAACGGAAAUGATT against Jagn1, which z-score is on record?
The z-score was -1.98.

With GCAAGACACUUGAUAACUCTT against Znrd1as as the sequence, how does the z-score read?
The z-score was 2.34 (active).

Which z-score does the source give for GGAACAUCUACAUUGUGGCTT against Tspan14 here?
The z-score was 0.402.

Which z-score does the source give for GCAAAACUUGGAACGAUUUTT against Ddx1 here?
The z-score was 0.153.

For CCCAUUAAGGUAUAAUAUCTT against Olfr855, which z-score is on record?
Its z-score is -0.301.

For GGAGCUUCGUGGAUAAGAGTT against Padi3, which z-score is on record?
The z-score was -1.79.

With GGUACAGGAAACUCAAAUATT against Lrrc4 as the sequence, how does the z-score read?
The z-score was 0.318.

Which z-score does the source give for GCAGACUCUUCCAAGUAAUTT against Lrrc28 here?
The z-score was 0.529.
